In PubChem BioAssay (NCI) one finds growth data, which are given here for 8 molecules.

Test systems include NCI-H226 lung; NCI-H322M lung; HOP-62 NSCLC; NCI-H460 lung; HOP-92 NSCLC; NCI-H522 lung; A549/ATCC NSCLC; 786-0 renal; COLO 205 colon; DU-145 prostate; K-562 leukemia; MALME-3M melanoma; MDA-MB-231 breast; RXF 393 renal; SF-268 CNS; SF-295 CNS; SF-539 CNS; UACC-257 melanoma; M14 melanoma; HCT-15 colon.
Assay in all cases: NCI-60 one-dose screen, 48 h (100 = growth as untreated, 0 = no growth, -100 = all killed)
Conditions in all cases: 10 µM unless noted

Compounds without any hit were thinned out: in the full panel of roughly 83,000, 20% have a hit.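 Single-concentration screen, 48 h exposure, 96-well plates. Endpoint: percent growth. Below 10 = active.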 Unmarked numbers belong to inactive results. The source made the active and inactive calls.

In the case of `COc1ccc(-c2nc3ccc(-c4nnc(SCC(=O)Nc5ccc(C(=O)/C=C/c6ccccc6)cc5)o4)cc3[nH]2)cc1OC`, the growth with NCI-H226 lung is 98.2%; in the assay on NCI-H322M lung, 102%; in the assay on HOP-62 NSCLC it was 101%; in the assay with NCI-H460 lung it was 106%; in the assay with HOP-92 NSCLC, 98.4%; with NCI-H522 lung it was 98.4%. The growth was 102% in the assay with A549/ATCC NSCLC; 99.3% with 786-0 renal; 115% in the assay with COLO 205 colon; 107% in the assay on DU-145 prostate; 91.6% with K-562 leukemia; 97.1% in the assay on MALME-3M melanoma. The growth in the assay with MDA-MB-231 breast is 91.2%; in the assay with RXF 393 renal, 110%; with SF-268 CNS, 106%; in the assay on SF-295 CNS, 94.9%; in the assay on SF-539 CNS, 83.7%; in the assay on UACC-257 melanoma, 110%. In addition, the growth in the assay with M14 melanoma is 108%; in the assay on HCT-15 colon it was 91.8%.
Regarding `Cn1cc(-c2cc(N)n3nc(-c4cn(C)c5ccc(F)cc45)cc3n2)c2cc(F)ccc21`, the growth was 106% in the assay on NCI-H226 lung; 71.2% with NCI-H322M lung; 92% in the assay with HOP-62 NSCLC; -23.2% (active) with NCI-H460 lung; 75.7% in the assay on HOP-92 NSCLC; 28.6% with NCI-H522 lung. The growth in the assay on A549/ATCC NSCLC is 18.5%; in the assay on 786-0 renal it was -87.7% (active); with COLO 205 colon it was 115%; in the assay with DU-145 prostate it was 44.8%; with K-562 leukemia it was -26.2% (active); in the assay on MALME-3M melanoma, 90.8%. Moreover, the growth with MDA-MB-231 breast was 3.73% (active); with RXF 393 renal, 26.2%; with SF-268 CNS, 19.6%; in the assay on SF-295 CNS, 80.1%; in the assay on SF-539 CNS it was -58.5% (active); in the assay on UACC-257 melanoma it was 101%. Moreover, the growth with M14 melanoma is 20.3%; in the assay on HCT-15 colon, 4.58% (active).
As to `OC1CCN(CCCOc2c3ccc(Cl)cc3nc3c2oc2ccccc23)CC1`, the growth in the assay with NCI-H226 lung is -6.33% (active); with NCI-H322M lung, -16.3% (active); with HOP-62 NSCLC it was 12.5%; in the assay on NCI-H460 lung it was -9.21% (active); in the assay with HOP-92 NSCLC, -4% (active); with NCI-H522 lung, -48.9% (active). The growth with A549/ATCC NSCLC is 9.13% (active); in the assay on 786-0 renal it was -30.7% (active); with COLO 205 colon, -69% (active); in the assay on DU-145 prostate, -0.646% (active); in the assay on K-562 leukemia it was -7.34% (active); with MALME-3M melanoma, -81.2% (active). In addition, the growth was -14.7% (active) in the assay on MDA-MB-231 breast; -74.3% (active) in the assay on RXF 393 renal; 4.41% (active) with SF-268 CNS; -23.2% (active) in the assay on SF-295 CNS; -76.1% (active) with SF-539 CNS; -69.2% (active) in the assay with UACC-257 melanoma. Besides, the growth with M14 melanoma was -84.2% (active); with HCT-15 colon it was -31.7% (active).
As for `COc1ccc(C(=O)/C=C/c2ccc(OCc3ccc(Cl)cc3)c(OC)c2)cc1OC`, the growth in the assay with NCI-H226 lung is 56.4%; with NCI-H322M lung, 70.9%; with HOP-62 NSCLC, 103%; in the assay with NCI-H460 lung, 61.9%; with HOP-92 NSCLC it was 64.9%; in the assay with NCI-H522 lung, 68.3%. Also, the growth was 70% in the assay on A549/ATCC NSCLC; 80.7% in the assay on 786-0 renal; 88.4% with COLO 205 colon; 72.3% in the assay with DU-145 prostate; 23.9% with K-562 leukemia; 82.3% with MALME-3M melanoma. Besides, the growth in the assay with MDA-MB-231 breast is 57.7%; with RXF 393 renal it was 96.2%; in the assay with SF-268 CNS it was 78.7%; with SF-295 CNS, 68.3%; with SF-539 CNS, 71.8%; with UACC-257 melanoma, 83.5%. The results for the growth in the assay with M14 melanoma and in the assay with HCT-15 colon were 78.1% and 34.2%, respectively.
With `COc1cc2nc(-c3ccc(C(F)(F)F)cc3)cc(OCCCNCC3CCCO3)c2cc1OC` (stereo not given), the growth with NCI-H226 lung is 54.3%; with NCI-H322M lung it was 57.2%; in the assay with HOP-62 NSCLC it was 53.8%; in the assay with NCI-H460 lung, 21.8%; in the assay with HOP-92 NSCLC it was 26.3%; with NCI-H522 lung, 41.8%. Further, the growth with A549/ATCC NSCLC was 37.3%; with 786-0 renal it was -55.2% (active); in the assay with COLO 205 colon, 23.3%; with DU-145 prostate, 36.7%; with K-562 leukemia it was 10.2%; with MALME-3M melanoma, -15.6% (active). Further, the growth in the assay with MDA-MB-231 breast is 18.2%; in the assay with RXF 393 renal it was 3.22% (active); with SF-268 CNS, 59.5%; with SF-295 CNS, -33.6% (active); with SF-539 CNS, 45.5%; in the assay with UACC-257 melanoma, -38.7% (active). Moreover, the values for the growth in the assay with M14 melanoma and in the assay on HCT-15 colon were -66.5% (active) and 13.7%, respectively.
Take `Cc1cc2nc3c4cc(Cl)ccc4n(CC(=S)NCCN(C)C)c3nc2cc1C`: the growth is -60.4% (active) in the assay with NCI-H226 lung; 40.1% with NCI-H322M lung; 50.1% in the assay on HOP-62 NSCLC; -90.2% (active) in the assay on NCI-H460 lung; -6.84% (active) in the assay with HOP-92 NSCLC; -49.4% (active) in the assay with NCI-H522 lung. Besides, the growth in the assay on A549/ATCC NSCLC is -69.9% (active); in the assay on 786-0 renal, -95.6% (active); in the assay on COLO 205 colon it was -39% (active); with DU-145 prostate, -51.6% (active); in the assay with K-562 leukemia it was -43.6% (active); with MALME-3M melanoma it was -49.2% (active). The growth was -71.8% (active) with MDA-MB-231 breast; -67.8% (active) in the assay on RXF 393 renal; 26.8% in the assay with SF-268 CNS; -50.4% (active) in the assay on SF-295 CNS; -94.3% (active) in the assay on SF-539 CNS; -17.2% (active) with UACC-257 melanoma. Also, the growth in the assay with M14 melanoma is -90.1% (active); in the assay on HCT-15 colon it was -76.3% (active).
For the molecule `C#C[C@]1(O)CC[C@H]2[C@@H]3CC=C4c5sc(-c6ccc(F)cn6)nc5CC[C@]4(C)[C@H]3CC[C@@]21C`, the growth was 55.8% in the assay with NCI-H226 lung; 65.4% in the assay with NCI-H322M lung; 24.6% in the assay on HOP-62 NSCLC; 10.4% in the assay with NCI-H460 lung; 49.2% in the assay with HOP-92 NSCLC; 56.9% in the assay on NCI-H522 lung. Besides, the growth was 37.2% in the assay on A549/ATCC NSCLC; -62.5% (active) in the assay on 786-0 renal; 92.2% with COLO 205 colon; 47.3% in the assay with DU-145 prostate; 6.31% (active) in the assay on K-562 leukemia; 67.6% with MALME-3M melanoma. The growth in the assay on MDA-MB-231 breast was 17.1%; in the assay on RXF 393 renal, -50.7% (active); in the assay with SF-268 CNS, 23%; in the assay on SF-295 CNS, -70.6% (active); in the assay on SF-539 CNS it was -45.8% (active); in the assay with UACC-257 melanoma, -31.8% (active). The growth with M14 melanoma is 36.7%; in the assay with HCT-15 colon it was 30.5%.
In the case of `CN(C)CCCNc1c2ccc(Cl)cc2nc2c1oc1ccc(Cl)cc12`, the growth was 25.7% in the assay with NCI-H226 lung; 2.57% (active) with NCI-H322M lung; 47.7% in the assay on HOP-62 NSCLC; -31.2% (active) in the assay on NCI-H460 lung; 21.8% with HOP-92 NSCLC; 16.7% in the assay on NCI-H522 lung. Further, the growth in the assay with A549/ATCC NSCLC is -38.4% (active); with 786-0 renal it was -85.3% (active); in the assay with COLO 205 colon, 34.2%; in the assay with DU-145 prostate it was -48.8% (active); with K-562 leukemia it was -6.56% (active); in the assay with MALME-3M melanoma, 49.4%. Further, the growth in the assay on MDA-MB-231 breast is -60.9% (active); in the assay on RXF 393 renal, -80.8% (active); with SF-268 CNS, 43.8%; in the assay on SF-295 CNS, -66.9% (active); in the assay with SF-539 CNS, -85.8% (active); in the assay with UACC-257 melanoma it was 94.5%. The growth in the assay with M14 melanoma was -75.6% (active); in the assay on HCT-15 colon it was -42.4% (active).
